In PubChem BioAssay (EPA / NIEHS):
Records with an inconclusive call do not appear. The source made the active and inactive calls. Rule for the calls, unless noted: active = hit-call score of the fitted dose curve at least 0.9, where 1 is the maximum; inactive = score below 0.9.

Legend:
[1] = biological target: human Retinoid X Receptor beta (RXRb), RXRB (gene 6257) (UniProt P28702); assay: ATG_RXRb_TRANS: Attagene TRANS-FACTORIAL HepG2 Assay for human Retinoid X Receptor beta (RXRb) (AID 2283013; active = hit-call score of the fitted dose curve at least 0.9, where 1 is the maximum)
In short: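 Chimeric receptor-Gal4 activity was assessed in transiently transfected human HepG2 cells after 24 h exposure. Transcripts from GAL4-UAS reporters were quantified by fluorescent RT-PCR and capillary electrophoresis, with DMSO as negative control and baseline.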

[2] = biological target: human Thyroid Receptor alpha (THRa1), THRA (gene 7067) (UniProt P10827); assay: ATG_THRa1_TRANS: Attagene TRANS-FACTORIAL HepG2 Assay for human Thyroid Receptor alpha (THRa1) (AID 2283014; active = hit-call score of the fitted dose curve at least 0.9, where 1 is the maximum)
In short: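 HepG2 cells transiently transfected with multiplexed GAL4-UAS reporter units for exogenous chimeric THRa1-Gal4; reporter mRNA measured 24 h after dosing by RT-PCR, 6-FAM labelling, HpaI digestion and capillary electrophoresis. Gain-of-signal fitted versus DMSO baseline.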

[3] = read-out: E-selectin (Homo sapiens) (UniProt P16581); assay: BSK_3C_Eselectin: BioMAP Diversity Plus: 3C Assay for Eselectin Biomarker Activity (AID 2283015); settings: primary human endothelial cells (HUVEC); actives raise or lower the signal;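 note: cell surface E-selectin protein quantified by ELISA 24 h after dosing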
In short: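 Primary human umbilical vein endothelial cells (3C system) were dosed with chemical and cell-surface E-selectin measured by ELISA 24 h later. Bidirectional curve fitting used DMSO as negative control and baseline.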

[4] = read-out: Interleukin-1 alpha (IL1a), IL1A (gene 3552); assay: BSK_BE3C_IL1a: BioMAP Diversity Plus: BE3C Assay for Interleukin-1 alpha (IL1a) Biomarker Activity (AID 2283016); settings: primary human bronchial epithelial cells; actives raise or lower the signal
In short: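 Signal from IL-1a ELISA, taken 24 h after chemical dosing of human bronchial epithelial cells, is compared with DMSO as baseline using bidirectional curve fitting.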

[5] = read-out: Monocyte Chemoattractant Protein-1 (MCP1), CCL2 (gene 6347); assay: BSK_3C_MCP1: BioMAP Diversity Plus: 3C Assay for Monocyte Chemoattractant Protein-1 (MCP1) Biomarker Activity (AID 2283017); settings: primary human endothelial cells (HUVEC); actives raise or lower the signal
In short: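 Primary human umbilical vein endothelial cells (3C system) were exposed to test chemical for 24 h, after which MCP-1 was quantified by ELISA. Activity was fitted bidirectionally against DMSO as negative control and baseline.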

[6] = read-out: Monocyte Chemoattractant Protein-1 (MCP1), CCL2 (gene 6347); assay: BSK_4H_MCP1: BioMAP Diversity Plus: 4H Assay for Monocyte Chemoattractant Protein-1 (MCP1) Biomarker Activity (AID 2283018); settings: primary human endothelial cells (HUVEC); actives raise or lower the signal
In short: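 Endothelial cells from umbilical vein were treated with test chemical, then after 24 h MCP-1 levels were quantified by ELISA; endpoint values came from bidirectional fitting with DMSO as baseline of activity.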

[7] = read-out: Human Leukocyte Antigen - DR isotype (HLADR), HLA-DRA (gene 3122); assay: BSK_3C_HLADR: BioMAP Diversity Plus: 3C Assay for Human Leukocyte Antigen - DR isotype (HLADR) Biomarker Activity (AID 2283019); settings: primary human endothelial cells (HUVEC); actives raise or lower the signal
In short: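 Primary human umbilical vein endothelial cells (3C system) were dosed with compound and cell-surface HLA-DR was quantified by ELISA at 24 h. Activity was fitted bidirectionally against DMSO as negative control and baseline.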

[8] = read-out: Interleukin-8 (IL8), CXCL8 (gene 3576); assay: BSK_3C_IL8: BioMAP Diversity Plus: 3C Assay for Interleukin-8 (IL8) Biomarker Activity (AID 2283020); settings: primary human endothelial cells (HUVEC); actives raise or lower the signal
In short: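 Endothelial primary cells of human umbilical vein origin are dosed with chemical; after 24 h the IL-8 biomarker is measured by ELISA, and concentration–response is fitted in both directions versus DMSO.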

[9] = read-out: Monokine induced gamma interferon (MIG), CXCL9 (gene 4283); assay: BSK_3C_MIG: BioMAP Diversity Plus: 3C Assay for Monokine induced gamma interferon (MIG) Biomarker Activity (AID 2283021); settings: primary human endothelial cells (HUVEC); actives raise or lower the signal
In short: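 Endothelial primary cells (human umbilical vein) are dosed with test chemical in the 3C system. MIG levels are measured by ELISA at 24 h and fitted in both directions relative to DMSO.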

[10] = BSK_3C_SRB: Viability Assessment in the BioMAP Diversity Plus: 3C Assay (AID 2283023); settings: primary human endothelial cells (HUVEC);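 note: fitted both ways against DMSO so a hit may be signal rise or drop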
In short: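 Primary human umbilical vein endothelial cells in the 3C system were read 24 h after compound dosing. Total protein was stained with 0.1% sulforhodamine B after 10% TCA fixation and read at 560 nm, with bidirectional fitting against DMSO as baseline.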

[11] = read-out: Matrix Metallopeptidase 1 (MMP1), MMP1 (gene 4312); assay: BSK_BE3C_MMP1: BioMAP Diversity Plus: BE3C Assay for Matrix Metallopeptidase 1 (MMP1) Biomarker Activity (AID 2283024); settings: primary human bronchial epithelial cells; actives raise or lower the signal
In short: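 MMP1 signal, measured by ELISA after a 24 h chemical exposure of human primary bronchial epithelial cells, is analysed with bidirectional fitting using DMSO as negative control.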

[12] = BSK_3C_Vis: BioMAP Diversity Plus: 3C Assay for Morphology Visualization (AID 2283025); settings: primary human endothelial cells (HUVEC);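 note: fitted both ways so gain or loss versus DMSO counts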
In short: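 Morphology read by light microscopy serves as a background control for the multiplexed 3C assay in human umbilical vein endothelial cells, taken 24 h after dosing, with DMSO as the negative control and bidirectional curve fitting.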

[13] = read-out: Pselectin, SELP (gene 6403); assay: BSK_4H_Pselectin: BioMAP Diversity Plus: 4H Assay for Pselectin Biomarker Activity (AID 2283026); settings: primary human endothelial cells (HUVEC); actives raise or lower the signal
In short: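 Endothelial primary cells (human umbilical vein) are dosed, incubated 24 h, and assayed for surface P-selectin by ELISA; responses in either direction are fitted relative to the DMSO negative control.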

[14] = BSK_4H_SRB: Viability Assessment in the BioMAP Diversity Plus: 4H Assay (AID 2283027); settings: primary human endothelial cells (HUVEC);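 note: cells exposed to compound for 24 h before staining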
In short: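 Cytotoxicity readout: sulforhodamine B (0.1%) staining of total protein after 10% TCA fixation, measured at 560 nm in human umbilical vein endothelium at 24 h. DMSO set the baseline; fitting was bidirectional.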

[15] = BSK_BE3C_SRB: Viability Assessment in the BioMAP Diversity Plus: BE3C Assay (AID 2283028); settings: primary human bronchial epithelial cells
In short: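 Human primary bronchial epithelial cells were exposed to test chemicals for 24 h. Total protein in parallel cultures was then measured by staining with 0.1% sulforhodamine B after 10% TCA fixation, with absorbance read at 560 nm. Activity was fitted bidirectionally against DMSO.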

[16] = read-out: Thrombomodulin, THBD (gene 7056); assay: BSK_3C_Thrombomodulin: BioMAP Diversity Plus: 3C Assay for Thrombomodulin Biomarker Activity (AID 2283029); settings: primary human endothelial cells (HUVEC); actives raise or lower the signal
In short: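 Endothelial cells from umbilical vein are dosed with test chemical and incubated 24 h. Thrombomodulin is then quantified by ELISA, with DMSO serving as negative control and activity baseline.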

[17] = read-out: Urokinase-type plasminogen activator receptor (uPAR), PLAUR (gene 5329); assay: BSK_4H_uPAR: BioMAP Diversity Plus: 4H Assay for Urokinase-type plasminogen activator receptor (uPAR) Biomarker Activity (AID 2283030); settings: primary human endothelial cells (HUVEC); actives raise or lower the signal
In short: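 Primary human umbilical vein endothelial cells were exposed to chemical for 24 h before cell-surface uPAR was quantified by ELISA. Activity was fitted bidirectionally against the DMSO negative control baseline.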

[18] = read-out: Vascular endothelial growth factor receptor 2 (Homo sapiens) (UniProt P35968); assay: BSK_4H_VEGFRII: BioMAP Diversity Plus: 4H Assay for Vascular endothelial growth factor receptor 2 (VEGFR2) Biomarker Activity (AID 2283031); settings: primary human endothelial cells (HUVEC); actives raise or lower the signal
In short: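 Primary human umbilical vein endothelial cells in the BioMAP 4H system were dosed with test chemical, and 24 h later VEGFRII was measured by ELISA. Activity was fitted bidirectionally against DMSO as negative control and baseline.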

[19] = biological target: human Vitamin D Receptor (VDR), VDR (gene 7421) (UniProt P11473); assay: ATG_VDR_TRANS: Attagene TRANS-FACTORIAL HepG2 Assay for human Vitamin D Receptor (VDR) (AID 2283022; active = hit-call score of the fitted dose curve at least 0.9, where 1 is the maximum)
In short: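 HepG2 cells were transiently transfected with multiple GAL4-UAS reporter units, so signal reflects exogenous chimeric receptor-Gal4 activity. After 24 h compound exposure, reporter mRNA was measured by RT-PCR, fluorescent labelling and capillary electrophoresis, fitted for gain of signal versus DMSO.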

Measured: AC50

E-selectin (Homo sapiens), sequence (P16581 whole entry, looked up): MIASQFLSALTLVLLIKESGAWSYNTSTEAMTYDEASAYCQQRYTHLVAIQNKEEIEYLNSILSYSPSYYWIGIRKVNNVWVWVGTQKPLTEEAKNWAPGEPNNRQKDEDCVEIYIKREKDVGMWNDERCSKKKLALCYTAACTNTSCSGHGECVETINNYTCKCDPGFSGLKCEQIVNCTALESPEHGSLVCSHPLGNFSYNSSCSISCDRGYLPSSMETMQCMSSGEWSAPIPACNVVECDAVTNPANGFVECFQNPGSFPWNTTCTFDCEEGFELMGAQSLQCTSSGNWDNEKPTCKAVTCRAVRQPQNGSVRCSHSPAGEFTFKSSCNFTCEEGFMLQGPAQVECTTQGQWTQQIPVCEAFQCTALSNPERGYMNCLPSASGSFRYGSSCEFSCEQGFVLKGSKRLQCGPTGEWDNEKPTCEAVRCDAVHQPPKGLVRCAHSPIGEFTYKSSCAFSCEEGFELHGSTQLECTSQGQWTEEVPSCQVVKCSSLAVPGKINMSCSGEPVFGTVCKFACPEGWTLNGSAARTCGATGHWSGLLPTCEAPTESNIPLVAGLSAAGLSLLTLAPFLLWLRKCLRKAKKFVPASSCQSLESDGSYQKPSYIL
human Thyroid Receptor alpha (THRa1), THRA (gene 7067), sequence (P10827 whole entry, looked up, the tested form may be a part): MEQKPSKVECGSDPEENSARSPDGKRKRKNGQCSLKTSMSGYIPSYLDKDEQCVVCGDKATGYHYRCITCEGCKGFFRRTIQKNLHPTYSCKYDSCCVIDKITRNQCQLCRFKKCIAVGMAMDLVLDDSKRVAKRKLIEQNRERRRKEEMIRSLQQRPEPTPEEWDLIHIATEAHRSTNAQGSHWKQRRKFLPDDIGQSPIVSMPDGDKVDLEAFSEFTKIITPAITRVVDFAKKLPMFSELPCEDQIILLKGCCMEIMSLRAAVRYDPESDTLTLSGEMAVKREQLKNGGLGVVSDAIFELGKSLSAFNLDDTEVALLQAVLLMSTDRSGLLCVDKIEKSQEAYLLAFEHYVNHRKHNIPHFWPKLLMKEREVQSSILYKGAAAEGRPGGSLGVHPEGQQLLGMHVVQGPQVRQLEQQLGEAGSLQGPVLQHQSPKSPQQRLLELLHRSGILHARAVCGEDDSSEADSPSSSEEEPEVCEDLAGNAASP
human Vitamin D Receptor (VDR), VDR (gene 7421), sequence (P11473 whole entry, looked up, the tested form may be a part): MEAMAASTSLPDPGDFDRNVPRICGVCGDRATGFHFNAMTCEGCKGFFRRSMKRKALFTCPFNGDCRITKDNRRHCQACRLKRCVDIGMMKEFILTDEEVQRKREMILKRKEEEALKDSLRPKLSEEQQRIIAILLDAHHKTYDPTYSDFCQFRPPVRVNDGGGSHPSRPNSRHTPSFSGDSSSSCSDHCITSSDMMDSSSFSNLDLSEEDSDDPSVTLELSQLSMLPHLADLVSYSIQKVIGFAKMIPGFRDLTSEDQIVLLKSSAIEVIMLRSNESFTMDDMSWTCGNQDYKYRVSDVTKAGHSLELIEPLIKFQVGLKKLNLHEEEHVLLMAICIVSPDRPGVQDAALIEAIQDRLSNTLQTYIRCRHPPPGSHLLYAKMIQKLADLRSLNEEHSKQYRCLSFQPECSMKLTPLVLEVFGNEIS
human Retinoid X Receptor beta (RXRb), RXRB (gene 6257), sequence (P28702 whole entry, looked up, the tested form may be a part): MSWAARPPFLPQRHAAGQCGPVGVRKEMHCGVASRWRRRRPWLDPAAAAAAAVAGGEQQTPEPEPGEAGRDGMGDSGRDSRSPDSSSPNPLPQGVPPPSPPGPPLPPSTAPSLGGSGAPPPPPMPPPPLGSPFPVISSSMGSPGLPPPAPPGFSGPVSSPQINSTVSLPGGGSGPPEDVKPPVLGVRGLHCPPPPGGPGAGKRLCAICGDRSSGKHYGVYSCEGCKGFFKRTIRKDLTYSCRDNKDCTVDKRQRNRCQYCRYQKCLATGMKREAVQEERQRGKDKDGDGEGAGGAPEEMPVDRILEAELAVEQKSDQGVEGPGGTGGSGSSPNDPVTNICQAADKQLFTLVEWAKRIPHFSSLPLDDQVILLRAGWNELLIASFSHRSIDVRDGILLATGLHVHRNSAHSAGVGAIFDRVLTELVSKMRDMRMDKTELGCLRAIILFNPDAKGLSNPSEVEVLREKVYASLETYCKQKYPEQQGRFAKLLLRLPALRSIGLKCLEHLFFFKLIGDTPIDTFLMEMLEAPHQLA

CNC(=O)N(C)c1nc2ccccc2s1
inactive: [1] | [2]

O=C(Cl)OCCOCCOC(=O)Cl
inactive: [1] | [2]

CCN(CC)C(=O)C(Cl)=C(C)OP(=O)(OC)OC
not listed: [1] | [19]
inactive: all other assays above

CC(C)(COCC1CO1)COCC1CO1 (stereo not drawn)
active: [7] 20000 nM
not listed: [1]
inactive: all other assays above

Nc1nc(N)nc(Cl)n1
inactive: [2]

N#Cc1cccnc1
not listed: [1] | [19]
inactive: all other assays above

Cc1cccc(OP(=O)(Oc2cccc(C)c2)Oc2cccc(C)c2)c1
active: [4] 780 nM | [16] 140 nM
not listed: [1] | [2] | [19]
inactive: all other assays above

CCOC(=O)c1ccccc1S(=O)(=O)NC(=O)Nc1nc(Cl)cc(OC)n1
inactive: [2]

N#Cc1ccccc1N
inactive: [2] | [19]

O=C(NC(=O)c1c(F)cccc1F)Nc1cc(Cl)c(Oc2ncc(C(F)(F)F)cc2Cl)c(Cl)c1
inactive: [2] | [19]

CN(C1CCCCC1)C1CCCCC1
inactive: [2] | [19]

CC(C)(c1ccccc1)c1cc(-n2nc3ccccc3n2)c(O)c(C(C)(C)c2ccccc2)c1
inactive: [2]

O=C(Nc1ccc(Br)cc1)c1cc(Br)cc(Br)c1O
inactive: [2] | [19]
